Results: PubChem BioAssay AID623870 (Broad Institute, 2012)
Out of some 390,000 compounds screened, about 2,600 (0.67%) were called active. This is one part of a sample in which actives are shown more often than they occur. Values without a mark were called inactive.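 How the source made its calls: active means mean inhibition of replicates at least 50% and at least half of replicates each reaching 50%; inconclusive means half or more replicates reach 50% but mean below 50%; inactive means the rest.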

molecular target: Transforming acidic coiled-coil-containing protein 3 (Homo sapiens) (UniProt Q9Y6A5); assay: inhibitors of ARNT PAS-B binding to TACC3 – biochemical, AlphaScreen, single concentration, primary screen (AID 623870); conditions: AlphaScreen His-ARNT PAS-B/GST-TACC3 binding, luminescence; at 9.99 µM; active compounds read high; TACC3 fragment carries E629A point mutation;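 further: 0% = complete ARNT plus TACC3 wells and 100% = ARNT alone without TACC3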

Row | Compound | inhibition
1 | C[C@H](CO)N1C[C@H](C)[C@@H](CN(C)CC2CCCCC2)Oc2ccc(NS(=O)(=O)c3cccs3)cc2CC1=O | 8.01%
2 | COc1ccc(NC(=O)N(C)C[C@@H]2Oc3ccc(NS(C)(=O)=O)cc3C(=O)N([C@@H](C)CO)C[C@@H]2C)cc1 | -7.68%
3 | Cc1noc(C)c1NC(=O)Nc1cccc2c1O[C@H](CN(C)C(=O)Nc1c(C)noc1C)[C@@H](C)CN([C@@H](C)CO)C2=O | 2.88%
4 | C[C@@H]1CCCCO[C@H](CN(C)Cc2ccc(Cl)c(Cl)c2)[C@H](C)CN([C@@H](C)CO)C(=O)c2cc(NC(=O)C3CCCCC3)ccc2O1 | -6.84%
5 | CCN(CC)c1ccc(/C=N/Nc2nc(C)cc(C)n2)c(O)c1 | 69.4% (active)
6 | CCCN1[C@@H]2c3ccc(-c4ccccc4OC)c(=O)n3C[C@H]1[C@H](CO)[C@H]2C(=O)NCc1ccccn1 | -0.436%
7 | Cc1ccccc1CSc1nnc(-c2ccccn2)n1N | 54.4% (active)
8 | CC(C)CC#Cc1cnc2c(c1)C(=O)N([C@@H](C)CO)C[C@H](C)[C@@H](CN(C)C(=O)c1ccc(F)cc1)O2 | 7.13%
9 | CCOc1cc(CNCc2ccccn2)ccc1OCC(=O)NC(C)(C)C | 36.2%
10 | CNC[C@H]1Oc2cc(C#Cc3ccccc3)ccc2S(=O)(=O)N([C@@H](C)CO)C[C@@H]1C | 21.9%
11 | COC(=O)C[C@@H]1CC[C@@H]2[C@H](COc3ccc(NC(=O)c4ccccc4OC)cc3C(=O)N2C)O1 | -6.13%
12 | O=C(C1CCCC1)N1[C@H](CO)[C@@H]2c3ccccc3N(S(=O)(=O)c3ccccc3)C[C@@H]21 | -1.74%
13 | CO[C@H](CN(C)C(=O)c1cnccn1)[C@@H](C)CN([C@@H](C)CO)S(=O)(=O)c1ccc(C)cc1 | 3.1%
14 | C[C@@H]1CN([C@@H](C)CO)C(=O)c2cc(NS(=O)(=O)c3cccs3)ccc2O[C@H]1CN(C)CC1CCCCC1 | 54.3% (active)
15 | Cc1ccsc1/C=N/n1c(=S)[nH]nc(C)c1=O | 65.9% (active)
16 | Cc1cc(S(=O)(=O)NCc2ccccn2)c(Cl)cc1Cl | -1.4%
17 | CCCNC(=O)N(C)C[C@H]1Oc2ncc(-c3cccc(C#N)c3)cc2C(=O)N([C@@H](C)CO)C[C@@H]1C | -5.02%
18 | COc1ccc(-c2ccc3c(c2)[C@H]2[C@H](CCN2S(=O)(=O)c2ccccc2F)[C@H](CO)N3)cc1 | -0.779%
19 | CO[C@@H]1CN(C)C(=O)c2cc(NC(=O)C3CCC3)ccc2OC[C@H](C)N(Cc2ccccn2)C[C@H]1C | 2.51%
20 | COc1ccc(CNC(=O)C[C@H]2C[C@@H]3c4cc(NC(=O)NC5CCCC5)ccc4O[C@@H]3[C@H](CO)O2)cc1 | -2.96%
21 | C[C@@H]1CN([C@@H](C)CO)C(=O)Cc2cc(NC(=O)Nc3ccc(F)cc3)ccc2O[C@@H]1CN(C)S(=O)(=O)c1ccccc1 | 2.95%
22 | COc1ccc(S(=O)(=O)N(C)C[C@@H]2OCCCC[C@@H](C)Oc3ccc(NS(C)(=O)=O)cc3C(=O)N([C@H](C)CO)C[C@@H]2C)cc1 | -15.8%
23 | O=C(NCCCn1ccnc1)C(=O)NCC1OCCN1S(=O)(=O)c1cc(F)ccc1F (centres undefined) | 60.2% (active)
24 | CC(C)CC#Cc1cnc2c(c1)C(=O)N([C@H](C)CO)C[C@H](C)[C@H](CN(C)C(=O)Nc1ccccc1F)O2 | -1.64%
25 | CN1CCN(C(=O)c2cc3c(c(-c4cccc(-c5ccc(C(=O)N(C)C)cc5)c4)n2)[C@@H](CCO)N([S@](=O)C(C)(C)C)C3)CC1 | -5.08%

Row | Compound | inhibition
26 | O=C(Nc1ccc(S(=O)(=O)N2CCOCC2)cc1)c1ccc2ncsc2c1 | 8.14%
27 | CCOc1ccc(N/C(N)=N/c2nc(C)c(C)c(=O)[nH]2)cc1 | -20.7%
28 | Cc1ccccc1S(=O)(=O)N1C[C@H](O)COC[C@H]2O[C@H](CC(=O)N3CCCCC3)CC[C@@H]21 | 1.95%
29 | CC1=C(C(=O)OC2CCCCC2)C(c2cccnc2)n2ncnc2N1 (centres undefined) | -3.41%
30 | N/C(=N\OC(=O)CCC1CCCCC1)c1ccccn1 | -3.39%
31 | C[C@@H]1CN([C@H](C)CO)C(=O)Cc2cc(NC(=O)CCCN(C)C)ccc2O[C@H]1CN(C)CC1CCCCC1 | 0.403%
32 | Cc1cc(F)ccc1S(=O)(=O)N1CCCOC1CNC(=O)C(=O)NCCC1=CCCCC1 (centres undefined) | 3.52%
33 | CCC(=O)Nc1ccc2c(c1)OC[C@H](C)N(C(=O)c1ccncc1)C[C@H](C)[C@H](OC)CN(C)C2=O | 6.95%
34 | C/C=C/c1ccc([C@H]2[C@@H](CO)N(S(C)(=O)=O)[C@@H]2CN(C)C(=O)CC)cc1 | 7.87%
35 | Cc1ccccc1NC(=O)CSc1ccc2nnc(-c3ccccn3)n2n1 | 48% (active)
36 | O=C(NCCCn1ccnc1)c1cc(-c2ccccc2)on1 | 1.74%
37 | CCn1cc(/C=C2/SC(=S)NC2=O)c(C)n1 | 23.8% (active)
38 | Cc1[nH]n(-c2cccc(Cl)c2)c(=O)c1/C=N/n1c(C)nc2ccccc2c1=O | 46.7% (active)
39 | CC(C(=O)Nc1ccc(O)c(C(=O)O)c1)N1C(=O)/C(=C/c2cccs2)SC1=S (centres undefined) | 55.9% (active)
40 | C[C@@H]1CN([C@@H](C)CO)C(=O)c2cc(C#CC3CCCCC3)cnc2O[C@H]1CN(C)S(=O)(=O)c1ccccc1 | 10.2%
41 | COCC(=O)N1[C@H](CNC(=O)c2ccccn2)[C@H](c2ccccc2)[C@@H]1CO | 0.322%
42 | Cn1c(N)c(C(=O)COC(=O)c2cnc(Cl)c(Cl)c2)c(=O)n(C)c1=O | 45.8% (active)
43 | CC(=O)N(C)C[C@H]1Oc2cc(-c3ccc(C)cc3)ccc2S(=O)(=O)N([C@@H](C)CO)C[C@@H]1C | -9.76%
44 | C[C@H](CO)N1C[C@H](C)[C@H](CN(C)C)Oc2ccc(NC(=O)Cc3ccccc3)cc2CC1=O | -9.42%
45 | Fc1ccc(-c2ccc(CNCc3ccccn3)o2)cc1Cl | 59.1% (active)
46 | Cc1ccc(S(=O)(=O)n2oc(=O)c(C3CCCCC3)c2N)cc1 | 64.1% (active)
47 | CC(c1ccccn1)N(CCN(C)C)C(=S)Nc1ccccc1F (centres undefined) | 56.1% (active)
48 | CCCC(=O)Nc1ccc2c(c1)OC[C@H](C)N(C(=O)C1CCCC1)C[C@@H](C)[C@H](OC)CN(C)C2=O | -5.43%
49 | COc1ccccc1C(=O)Nc1ccc2c(c1)C(=O)N(C)C[C@@H](OC)[C@@H](C)CN(C)[C@H](C)CO2 | 5.81%
50 | CCOc1cccc(/C=N/NC(=S)NCCN2CCOCC2)c1O | 64.9% (active)

Row | Compound | inhibition
51 | C/C(=N\Nc1nc(N2CCOCC2)nc(N2CCOCC2)n1)c1ccc([N+](=O)[O-])cc1 | 15.4%
52 | O=C(C[C@H]1CC[C@H]2[C@@H](COC[C@H](O)CN2Cc2ccncc2)O1)NCC1CC1 | 14.4%
53 | CCNC(=O)[C@H]1[C@H](CO)[C@H]2Cn3c(ccc(-c4cccc(OC)c4)c3=O)[C@H]2N1Cc1nccs1 | -9.07%
54 | COc1cc(CNCc2ccc(OC)c3ccccc23)cc(OC)c1OC | 4.98%
55 | CCCC(=O)Nc1ccc2c(c1)C(=O)N(C)C[C@@H](OC)[C@@H](C)CN(Cc1cncnc1)[C@@H](C)CO2 | -2.89%
56 | Cc1ccccc1OCCC(=O)Nc1c(C)n(C)n(-c2ccccc2)c1=O | 5.66%
57 | CO[C@@H]1CN(C)C(=O)c2cc(NS(=O)(=O)Cc3ccccc3)ccc2OC[C@H](C)NC[C@H]1C | 1.43%
58 | CCCc1[nH]nc2c1C(c1ccc(Br)s1)C(C#N)=C(N)O2 (centres undefined) | 3.43%
59 | O=C(C[C@@H]1CC[C@H]2[C@@H](COC[C@H](O)CN2C(=O)Nc2ccc(Cl)cc2)O1)NCC1CC1 | -0.418%
60 | CC(C)C#Cc1cnc2c(c1)C(=O)N([C@H](C)CO)C[C@H](C)[C@@H](CN(C)C(=O)Nc1cc(F)ccc1F)O2 | 2.21%
61 | CN1CCN(C(=O)C[C@H]2CC[C@H]3[C@H](COc4ccc(NC(=O)C5CC5)cc4C(=O)N3C)O2)CC1 | -1.07%
62 | COc1ccc(C#Cc2cnc3c(c2)C(=O)N([C@H](C)CO)C[C@H](C)[C@H](CN(C)C(=O)CC2CC2)O3)cc1 | 3.95%
63 | CC(C)NC(=O)Nc1ccc2c(c1)CC(=O)N([C@@H](C)CO)C[C@@H](C)[C@H](CN(C)CC1CC1)O2 | -5.56%
64 | C[C@H](CO)N1C[C@H](C)[C@@H](CN(C)Cc2ccncc2)Oc2ncc(C#CC3CC3)cc2C1=O | -1.14%
65 | CCOC(=O)N1CCN(C(=O)C2CCN(c3ncnc4c3sc3cccc(F)c34)CC2)CC1 | -0.287%
66 | COc1ccc(S(=O)(=O)Nc2ccc3c(c2)CC(=O)N([C@H](C)CO)C[C@H](C)[C@H](CN(C)CC2CC2)O3)cc1 | -8.43%
67 | C/C(=N\NC(=O)Cc1ccc(Cl)cc1)c1ccccn1 | 28.6% (active)
68 | COc1ccccc1S(=O)(=O)N1CC[C@H]2[C@@H](CO)N(C)c3ccc(C#Cc4ccccc4)cc3[C@H]21 | 9.34%
69 | CN(C[C@@H]1[C@H](c2ccccc2)[C@@H](CO)N1Cc1ccccn1)S(C)(=O)=O | 29.6%
70 | CCN(CC)c1ccc(/C=N/NC(=O)CNC(=O)c2cccs2)cc1 | -3.55%
71 | C[C@H]1CN([C@@H](C)CO)C(=O)Cc2cc(NS(C)(=O)=O)ccc2O[C@@H]1CN(C)S(=O)(=O)c1cccs1 | -10.4%
72 | O=C(NC1CCCC1)[C@H]1[C@H](CO)[C@H]2Cn3c(ccc(-c4ccccc4)c3=O)[C@H]2N1CCc1ccccc1 | 5.95%
73 | Nc1nnnn1/N=C/c1cccc(Br)c1 | 3.65%
74 | O=C(CCCN1C(=O)c2cccc3cccc(c23)C1=O)N1CCN(Cc2ccc3c(c2)OCO3)CC1 | -11.4%
